# Reference: PubChem BioAssay (NCI)
# “And” between values parts separate entries of the source, which are not always exact repeats. Equal values may be shown once. Compounds without any hit were thinned out: in the full panel of roughly 79,000, 15% have a hit. The source holds several records for some structures; these can differ, active in one and inactive in another. The source made the active and inactive calls. No stated cut-off is given here; in the data, active means growth inhibition above about 70%; inactive means the rest.
# Columns and labels:
# [1] = NCI Yeast Anticancer Drug Screen. Data for the rad50 strain (AID 155);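 further: 0% = growth of vehicle-only cultures of the same strain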; details: S. cerevisiae rad50 strain growth inhibition, stronger effect = higher value
# How it was run: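 Genetically altered yeast (DNA repair pathway); compound treatment; growth inhibition vs vehicle ctrl.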
# [2] = NCI Yeast Anticancer Drug Screen. Data for the mec2-1 strain (AID 157); details: S. cerevisiae mec2-1 strain, stronger effect = higher value
# How it was run: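 mec2-1 yeast strain, carrying an alteration in DNA damage repair or cell cycle control, was exposed to compounds; growth inhibition was measured relative to vehicle-treated controls.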
# [3] = NCI Yeast Anticancer Drug Screen. Data for the sgs1 mgt1 strain (AID 161);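 further: 0% = growth of cultures given vehicle only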; details: S. cerevisiae sgs1 mgt1 strain, stronger effect = higher value
# How it was run: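 Compounds are added to genetically altered yeast, and growth is compared with cultures given vehicle alone to give percent inhibition.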
# [4] = NCI Yeast Anticancer Drug Screen. Data for the cln2 rad14 strain (AID 165);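 further: 0% = growth equal to vehicle treated cultures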; details: S. cerevisiae cln2 rad14 strain, stronger effect = higher value
# How it was run: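 Yeast carrying cln2 and rad14 alterations (cell cycle control and DNA damage repair) were exposed to compounds. Growth inhibition was measured against vehicle-treated controls.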
# [5] = NCI Yeast Anticancer Drug Screen. Data for the bub3 strain (AID 167); details: S. cerevisiae bub3 mutant strain, stronger effect = higher value
# How it was run: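 Yeast carrying a defined mutation is treated with each compound, and growth is compared with that of vehicle-exposed cells to give inhibition.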
# [6] = NCI Yeast Anticancer Drug Screen. Data for the mlh1 rad18 strain (AID 175); details: S. cerevisiae mlh1 rad18 strain growth inhibition, stronger effect = higher value
# How it was run: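 Growth inhibition of the yeast strain was measured after compound exposure and expressed relative to vehicle-treated controls. The strain carries defined defects in DNA damage repair.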
# [7] = at 5.0 µM (retest, dose inferred, filed as 0.5)
# [8] = at 50.0 µM (retest, dose inferred, filed as 5.0)
SMILES,"growth inhibition [1, 7]","growth inhibition [1, 8]",growth inhibition ([1]; at 50.0 µM),"growth inhibition [2, 7]","growth inhibition [2, 8]",growth inhibition ([2]; at 50.0 µM),"growth inhibition [3, 7]","growth inhibition [3, 8]",growth inhibition ([3]; at 50.0 µM),"growth inhibition [4, 7]","growth inhibition [4, 8]",growth inhibition ([4]; at 50.0 µM),"growth inhibition [5, 7]","growth inhibition [5, 8]",growth inhibition ([5]; at 50.0 µM),"growth inhibition [6, 7]","growth inhibition [6, 8]",growth inhibition ([6]; at 50.0 µM)
c1ccc([CH2][Pb]([c]2ccccc2)([c]2ccccc2)[c]2ccccc2)cc1,96% (active),96% (active),97.2% (active),97% (active),99% (active),99.2% (active),97% (active),98% (active),98.7% (active),95% (active),95% (active),98.5% (active),98% (active),97% (active),99% (active),97% (active),97% (active),99.2% (active)
C=Cc1cc(OC)c2c(c1)c(=O)oc1c2cc(OC)c2c(O)ccc(C3OC(C)C(O)C(C)(O)C3O)c21 (stereo unspecified),96% (active),97% (active),90.8% (active),97% (active),97% (active),91.8% (active),97% (active),98% (active),90.3% (active),97% (active),97% (active),90.1% (active),97% (active),98% (active),89.4% (active),96% (active),96% (active),89.9% (active)
c1cc2c(c(NC3=NCCN3)c1)CCCC2,12% (inactive),18% (inactive),-12.2% (inactive),1% (inactive),-17% (inactive),-18.9% (inactive),1% (inactive),12% (inactive),-7% (inactive),-21% (inactive),-4% (inactive),33.1% (inactive),-26% (inactive),-7% (inactive),-9.9% (inactive),2% (inactive),13% (inactive),7.65% (inactive)
CC(O)([CH2][Hg][Cl])C(O)[CH2][Hg][Cl] (stereo unspecified),98% (active),99% (active),99.2% (active),99% (active),100% (active),99.5% (active),98% (active),99% (active),99.3% (active),98% (active),99% (active),97.7% (active),99% (active),99% (active),99.4% (active),99% (active),99% (active),97.5% (active)
CCc1ccc2c(c1)N(CCCN(CCCl)CCCl)c1ccccc1S2,-4% (inactive),85% (active),98.5% (active),44% (inactive),59% (inactive),99.2% (active),-4% (inactive),89% (active),98.6% (active),-1% (inactive),53% (inactive),96.8% (active),-1% (inactive),94% (active),98.5% (active),-2% (inactive),94% (active),98.6% (active)
S=C(S)N1CCCCC1,42% (inactive) and 15% (inactive),57% (inactive) and 13% (inactive),73.5% (active) and 45.1% (inactive) and 29.9% (inactive),38% (inactive) and 19% (inactive),60% (inactive) and 6% (inactive),45.7% (inactive) and 90.3% (active) and 31.6% (inactive),42% (inactive) and 15% (inactive),99% (active) and 41% (inactive),60.5% (inactive) and 97.8% (active) and 25.5% (inactive),76% (active) and 3% (inactive),99% (active) and -48% (inactive),29.4% (inactive) and 33.2% (inactive) and 0.25% (inactive),56% (inactive) and 0% (inactive),90% (active) and -1% (inactive),37.6% (inactive) and 99.3% (active) and -10.9% (inactive),46% (inactive) and 31% (inactive),56% (inactive) and 27% (inactive),52.8% (inactive) and 70.8% (active) and 59.6% (inactive)
O=C(COc1ccc(Cl)c(Cl)c1)N(Cc1ccccc1)Cc1ccc[n+](Cc2ccc(Cl)cc2S(=O)(=O)F)c1,8% (inactive),84% (active),54% (inactive),44% (inactive),42% (inactive),54.9% (inactive),2% (inactive),62% (inactive),-0.3% (inactive),10% (inactive),78% (active),50.4% (inactive),2% (inactive),82% (active),42.4% (inactive),6% (inactive),96% (active),60.1% (inactive)
[Cl][Hg][Cl].c1ccc(CSc2ccccc2)cc1,99% (active),99% (active),99% (active),100% (active),100% (active),99.7% (active),100% (active),99% (active),99.3% (active),99% (active),99% (active),99.4% (active),99% (active),99% (active),99.2% (active),99% (active),99% (active),99.5% (active)
Cc1cc(O)c2c(c1)C(=O)C13C(=C2O)C(=O)C2C(O)C1C1C(O)C3C(=O)C3=C(O)c4c(O)cc(C)cc4C(=O)C321 (stereo unspecified),18% (inactive),44% (inactive),69.7% (inactive),57% (inactive),46% (inactive),76.2% (active),40% (inactive),48% (inactive),79.5% (active),64% (inactive),47% (inactive),60.1% (inactive),88% (active),70% (active),80.2% (active),34% (inactive),42% (inactive),69% (inactive)
C=C1C(C)C2C(Cc3ccccc3)NC(=O)C23C(OC(C)=O)C=CC(C)(O)C(=O)C(C)C/C=C/C3C1O (stereo unspecified),72% (active),96% (active),88.8% (active),57% (inactive),96% (active),90.1% (active),58% (inactive),97% (active),89.2% (active),80% (active),96% (active),85.2% (active),71% (active),98% (active),84% (active),80% (active),96% (active),84.1% (active)
COc1cc(C(c2c(O)c3ccccc3oc2=O)c2c(O)c3ccccc3oc2=O)cc(OC)c1O,4% (inactive),20% (inactive),75% (active),-2% (inactive),19% (inactive),44.3% (inactive),-2% (inactive),12% (inactive),54.7% (inactive),0% (inactive),0% (inactive),70.8% (active),-5% (inactive),-10% (inactive),50% (inactive),-7% (inactive),2% (inactive),90.6% (active)
CCC[As](CCC)SC1CCC2(C)C(=CCC3C4CCC(=O)C4(C)CCC32)C1 (stereo unspecified),17% (inactive),98% (active),49.5% (inactive),9% (inactive),87% (active),3.1% (inactive),19% (inactive),84% (active),82% (active),-3% (inactive),89% (active),34.8% (inactive),0% (inactive),77% (active),17.4% (inactive),11% (inactive),97% (active),88.5% (active)
CC1CCOC(=O)/C=C/C=C/C(=O)OC2CC3OC4C5OC5(C)C(O)CC4(COC(=O)C1O)C2(C)C31CO1 (stereo unspecified),16% (inactive),95% (active),90.3% (active),27% (inactive),90% (active),92% (active),21% (inactive),95% (active),91.5% (active),42% (inactive),97% (active),89.5% (active),18% (inactive),95% (active),89.2% (active),17% (inactive),94% (active),89.4% (active)
O=S(=O)(O)O.[Pt].c1ccc([PH+](c2ccccc2)c2ccccc2)cc1.c1ccc([PH+](c2ccccc2)c2ccccc2)cc1.c1ccc([PH+](c2ccccc2)c2ccccc2)cc1,23% (inactive),95% (active),93.8% (active),13% (inactive),94% (active),98.1% (active),9% (inactive),94% (active),94.3% (active),8% (inactive),97% (active),97.8% (active),-7% (inactive),92% (active),96.7% (active),39% (inactive),95% (active),95.2% (active)
CCOP(=O)(O)C(Nc1ccc(N=Nc2ccccc2)cc1)c1cccc(C(Nc2ccc(N=Nc3ccccc3)cc2)P(=O)(O)OCC)c1 (stereo unspecified),10% (inactive),29% (inactive),49.4% (inactive),0% (inactive),46% (inactive),47.6% (inactive),5% (inactive),8% (inactive),46.3% (inactive),6% (inactive),27% (inactive),44% (inactive),4% (inactive),35% (inactive),42.5% (inactive),7% (inactive),42% (inactive),47.9% (inactive)
COC1=[C]([Hg][Br])C(OC)OC1OC (stereo unspecified),99% (active),99% (active),99.6% (active),98% (active),99% (active),99.5% (active),99% (active),99% (active),99.5% (active),98% (active),98% (active),98.8% (active),99% (active),99% (active),98.9% (active),99% (active),99% (active),99.5% (active)
CC12CCC(C)(c3cc(O)c(O)cc31)c1cc(O)c(O)cc12,-4% (inactive),4% (inactive),52.3% (inactive),-1% (inactive),-1% (inactive),31.4% (inactive),-1% (inactive),4% (inactive),37% (inactive),2% (inactive),19% (inactive),57.5% (inactive),4% (inactive),33% (inactive),43.9% (inactive),-1% (inactive),22% (inactive),70.1% (active)
